According to PubChem BioAssay (NCI):
This is part of a sample that, as a whole, favours compounds with a hit. Of some 79,000 tested, about 15% had one in any assay. The source made the active and inactive calls. No stated cut-off is given here; in the data, active means growth inhibition above about 70%; inactive means the rest.

How the values were obtained:
[1] = NCI Yeast Anticancer Drug Screen. Data for the rad52 strain (AID 147);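 further: 0% = growth of vehicle-treated control cultures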; settings: S. cerevisiae rad52 mutant growth inhibition, stronger effect = higher value
How it was run: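 Measured: yeast growth inhibition. System: strain with a defined DNA damage repair alteration. Reference: vehicle-treated control cultures.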

[2] = NCI Yeast Anticancer Drug Screen. Data for the wt1 strain (AID 149);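 further: 0% = growth of vehicle-treated wt1 cultures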; settings: S. cerevisiae wt1 strain (SPY 50644) growth inhibition, stronger effect = higher value
How it was run: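 Measured: growth of wt1 yeast under compound versus vehicle treatment, reported as inhibition.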

[3] = NCI Yeast Anticancer Drug Screen. Data for the rad50EPP+ strain (AID 151);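 further: 0% = growth of vehicle-treated control cultures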; settings: S. cerevisiae rad50 mutant strain, stronger effect = higher value
How it was run: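 One strain with a rad50 alteration (rad50EPP+) was compound-treated, its growth then compared to that of vehicle controls.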

[4] = NCI Yeast Anticancer Drug Screen. Data for the mgt1 strain (AID 153); settings: S. cerevisiae mgt1 mutant growth inhibition, stronger effect = higher value
How it was run: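 After exposure of the mgt1 yeast mutant to compound, growth was measured and reported as inhibition compared with vehicle controls.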

[5] = NCI Yeast Anticancer Drug Screen. Data for the rad50 strain (AID 155);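 further: 0% = growth of vehicle-only cultures of the same strain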; settings: S. cerevisiae rad50 strain growth inhibition, stronger effect = higher value
How it was run: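 Growth of the mutant yeast was measured after compound exposure and referenced to vehicle-treated cultures.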

[6] = NCI Yeast Anticancer Drug Screen. Data for the mec2-1 strain (AID 157); settings: S. cerevisiae mec2-1 strain, stronger effect = higher value
How it was run: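 Test agents were screened against the mec2-1 yeast strain, with defined DNA repair or cell cycle alteration. Growth was scored as inhibition against vehicle-only controls.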

[7] = NCI Yeast Anticancer Drug Screen. Data for the rad14 strain (AID 159);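 further: 0% = growth of vehicle-treated control cultures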; settings: S. cerevisiae rad14 strain growth inhibition, stronger effect = higher value
How it was run: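 Here, inhibition of yeast growth was measured after compound exposure, using a strain with a genetic defect in DNA damage repair and vehicle-treated cultures as the reference.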

[8] = NCI Yeast Anticancer Drug Screen. Data for the sgs1 mgt1 strain (AID 161);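 further: 0% = growth of cultures given vehicle only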; settings: S. cerevisiae sgs1 mgt1 strain, stronger effect = higher value
How it was run: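 Inhibition of yeast growth, normalised to vehicle-treated controls, is reported for a strain bearing genetic alterations in DNA damage repair.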

[9] = NCI Yeast Anticancer Drug Screen. Data for the CLN2oe strain (AID 163);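 further: 0% = growth of vehicle-only control cultures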; settings: S. cerevisiae CLN2oe strain, stronger effect = higher value
How it was run: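 Here, growth inhibition in a cell-cycle-altered yeast strain after compound exposure was quantified against vehicle control growth.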

[10] = NCI Yeast Anticancer Drug Screen. Data for the cln2 rad14 strain (AID 165);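 further: 0% = growth equal to vehicle treated cultures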; settings: S. cerevisiae cln2 rad14 strain, stronger effect = higher value
How it was run: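 Growth of compound-exposed yeast (cln2 rad14 genotype) measured and expressed as inhibition relative to vehicle.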

[11] = NCI Yeast Anticancer Drug Screen. Data for the bub3 strain (AID 167); settings: S. cerevisiae bub3 mutant strain, stronger effect = higher value
How it was run: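 Whole-cell yeast assay. The mutant strain was incubated with compounds, and growth inhibition was determined by comparison with vehicle-treated cells.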

[12] = NCI Yeast Anticancer Drug Screen. Data for the wt2 strain (AID 169);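 further: 0% = growth of vehicle-treated yeast cultures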; settings: S. cerevisiae wt2 strain growth inhibition, stronger effect = higher value
How it was run: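 Genetically defined yeast strains from a DNA-repair/cell-cycle panel were used. Compound-exposed yeast growth was measured, and the inhibition was calculated relative to vehicle treatment.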

[13] = NCI Yeast Anticancer Drug Screen. Data for the mlh1 strain (AID 171);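 further: 0% = growth of vehicle-treated control cultures of the same strain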; settings: S. cerevisiae mlh1 strain growth inhibition, stronger effect = higher value
How it was run: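 Here the genetically defined yeast mutant is grown with each compound, and the extent to which its growth falls below that of vehicle-exposed cells is reported.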

[14] = NCI Yeast Anticancer Drug Screen. Data for the sgs1 strain (AID 173);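 further: 0% = growth of vehicle-only control cultures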; settings: S. cerevisiae sgs1 mutant, stronger effect = higher value
How it was run: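 Relative growth inhibition, referenced to vehicle, was determined in a yeast strain with a defined alteration affecting DNA damage repair or cell cycle control after compound exposure.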

[15] = NCI Yeast Anticancer Drug Screen. Data for the mlh1 rad18 strain (AID 175); settings: S. cerevisiae mlh1 rad18 strain growth inhibition, stronger effect = higher value
How it was run: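 In this whole-cell yeast screen, a strain with altered DNA damage repair is challenged with compound, and its growth is measured against matched vehicle-treated controls.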

[16] = NCI Yeast Anticancer Drug Screen. Data for the rad18 strain (AID 177); settings: S. cerevisiae rad18 mutant growth inhibition, stronger effect = higher value
How it was run: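 Screen uses a yeast strain with a defined lesion in DNA damage repair; compound effect is read as loss of growth compared to untreated vehicle cultures.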

[17] = at 5.0 µM (retest, dose inferred, filed as 0.5)
[18] = at 50.0 µM (retest, dose inferred, filed as 5.0)

Measured: growth inhibition

S=C1N(c2ccc(Cl)cc2)C2=C(N=Nc3ccccc3)C(=Nc3ccccc3S2)N1c1ccccn1
active: [1]; at 33.0 µM 98% | [1]; at 100.0 µM 99% | [2]; at 100.0 µM 85% | [3]; at 33.0 µM 94% | [3]; at 100.0 µM 97% | [4]; at 33.0 µM 99% | [4]; at 100.0 µM 99% | [5]; at 33.0 µM 95% | [5]; [18] 99% | [5]; at 50.0 µM 98.5% | [5]; at 100.0 µM 99% | [6]; at 33.0 µM 99% | [6]; [18] 100% | [6]; at 50.0 µM 98.5% | [6]; at 100.0 µM 99% | [7]; at 33.0 µM 90% | [7]; at 100.0 µM 99% | [8]; [18] 99% | [8]; at 50.0 µM 99% | [10]; [18] 99% | [10]; at 50.0 µM 98.5% | [11]; at 33.0 µM 84% | [11]; [18] 99% | [11]; at 50.0 µM 98.3% | [11]; at 100.0 µM 98% | [13]; at 33.0 µM 94% | [13]; at 100.0 µM 99% | [14]; at 33.0 µM 98% | [14]; at 100.0 µM 99% | [15]; [18] 99% | [15]; at 50.0 µM 99% | [16]; at 33.0 µM 94% | [16]; at 100.0 µM 99%
inactive: [1]; at 1.2 µM 8% | [1]; at 3.7 µM 16% | [1]; at 11.0 µM 51% | [2]; at 1.2 µM -3% | [2]; at 3.7 µM -3% | [2]; at 11.0 µM 3% | [2]; at 33.0 µM 29% | [3]; at 1.2 µM -11% | [3]; at 3.7 µM 3% | [3]; at 11.0 µM 61% | [4]; at 1.2 µM 13% | [4]; at 3.7 µM 15% | [4]; at 11.0 µM 66% | [5]; at 1.2 µM 6% | [5]; at 3.7 µM 12% | [5]; [17] 41% | [5]; at 11.0 µM 42% | [6]; at 1.2 µM 20% | [6]; at 3.7 µM 23% | [6]; [17] 3% | [6]; at 11.0 µM 62% | [7]; at 1.2 µM 14% | [7]; at 3.7 µM 19% | [7]; at 11.0 µM 40% | [8]; [17] 54% | [9]; at 1.2 µM -3% | [9]; at 3.7 µM -7% | [9]; at 11.0 µM 3% | [9]; at 33.0 µM 24% | [9]; at 100.0 µM 69% | [10]; [17] 13% | [11]; at 1.2 µM 22% | [11]; at 3.7 µM 22% | [11]; [17] 53% | [11]; at 11.0 µM 41% | [12]; at 1.2 µM -1% | [12]; at 3.7 µM -1% | [12]; at 11.0 µM 4% | [12]; at 33.0 µM 23% | [12]; at 100.0 µM 50% | [13]; at 1.2 µM 9% | [13]; at 3.7 µM 12% | [13]; at 11.0 µM 29% | [14]; at 1.2 µM 9% | [14]; at 3.7 µM 19% | [14]; at 11.0 µM 52% | [15]; [17] 32% | [16]; at 1.2 µM 9% | [16]; at 3.7 µM 16% | [16]; at 11.0 µM 44%
